# Data from PubChem BioAssay (NCATS).
# “And” between values parts separate entries of the source, which are not always exact repeats. Equal values may be shown once. Results filed as inconclusive are left out. The source made the active and inactive calls. Unless noted, calls follow the shape of the dose curve; as a rule, active = well fitted curve in the direction sought with a large enough effect; inconclusive = small, poorly fitted or top-dose-only effect, or another doubt; inactive = no such curve, though single readings can be large; an effect the other way counts as inactive or inconclusive.
# What was measured:
# [1] = qHTS assay for small molecule antagonists of retinoid X receptor alpha signaling (AID 588546; active = well fitted inhibition curve with a large enough effect in the signal ratio, with a control signal flat, not every such curve was filed as active; the % refers to the signal ratio;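 also: cells stimulated with 9-cis-retinoic acid as agonist; % is scaled to controls: 0 for no effect and ±100 for the full control effect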); details: HEK293T RXRa-UAS-bla, beta-lactamase ratio, antagonist mode; measured here: W530 green channel, cytotoxicity proxy
# Procedure, shortened: (§1)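 Beta-lactamase reporter inhibition, read as CCF4 fluorescence ratio (ex 405, em 460/530 nm) after 2 h at RT. HEK293T UAS-bla cells, 2500/well, were stimulated with 9-cis-RA at 500 or 100 nM final alongside test compound for 18 h at 37 C.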
# [2] = molecular target: Retinoic acid receptor RXR-alpha (Homo sapiens) (UniProt P19793); test: as above; details: HEK293T RXRa-UAS-bla, beta-lactamase ratio, antagonist mode
# Procedure, shortened: as §1
# [3] = molecular target: Luciferin 4-monooxygenase (Photinus pyralis) (UniProt P08659); test: Biochemical firefly luciferase enzyme assay for NPC (AID 624030);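 also: purified P. pyralis luciferase at 10 nM with luciferin and ATP substrate; 0% = DMSO and -100% = full luciferase inhibition by PTC124 control; nearly all actives have a fitted effect of over 70% in size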; details: purified P. pyralis luciferase, luminescence, 5 min; series mostly up to 58.6 µM
# Procedure, shortened: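 Counter-screen for direct inhibition of the luciferase enzyme by approved-drug library compounds, run at 10 nM enzyme in 50 mM Tris acetate (final). Luminescence was read within 5 min of enzyme-buffer addition and normalized to PTC124 versus DMSO (0%).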
# [4] = qHTS assay for small molecule activators of the p53 signaling pathway (AID 651743; active = well fitted activation curve with a large enough effect in the signal ratio, not every such curve was filed as active; the % refers to the signal ratio; also: potency is read from the fitted curve at half-maximal effect; as to activation: % of control where 0% means no effect); details: HCT-116 p53RE-bla, beta-lactamase FRET ratio, 16 h; activation: stronger effect = higher value
# Procedure, shortened: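 Cell-based beta-lactamase reporter (p53 response elements, HCT-116 background). After a 5-hour preincubation, cells received compound for 16 hours at 37 C; substrate development ran 2 hours at room temperature.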
# [5] = molecular target: Thyroid hormone receptor beta (Homo sapiens) (UniProt P10828); test: qHTS assay for small molecule agonists of thyroid hormone receptor beta signaling (AID 588545; calls by dose curve); details: TR-UAS-bla GripTite HEK 293, beta-lactamase ratio, agonist mode, 18 h, percent of T3 response, DMSO as zero; series mostly up to 76.7 µM
# Procedure, shortened: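 HEK 293 TR-UAS-bla; agonist mode; 18 hrs, 37 C; CCF4, ex 405/em 460 and 530 nm; norm. T3 10 nM = 100%, DMSO = 0%; Hill fit → EC50, efficacy.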
# [6] = molecular target: Thyroid hormone receptor beta (Homo sapiens) (UniProt P10828); test: qHTS assay for small molecule antagonists of thyroid hormone receptor beta signaling (AID 588547; active = well fitted inhibition curve with a large enough effect in the signal ratio, with a control signal flat, not every such curve was filed as active; the % refers to the signal ratio;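 also: cells stimulated with 0.4 nM T3 agonist during compound exposure; % is scaled to controls: 0 for no effect and ±100 for the full control effect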); details: TR-UAS-bla HEK293, beta-lactamase ratio, antagonist mode, 18 h
# Procedure, shortened: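 TR-UAS-bla GripTite HEK293 cells in 2% charcoal/dextran FBS medium were preincubated 4 h at 37 C, given compound (0.59 nM to 92 uM) plus 0.4 nM T3 (final) for 18 h, then CCF4 for 2 h at RT; Hill fit gave IC50.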
# [7] = qHTS assay for small molecule agonists of the antioxidant response element (ARE) signaling pathway (AID 651741; active = well fitted activation curve with a large enough effect in the signal ratio; the % refers to the signal ratio; also: potency is read from the fitted curve at half-maximal effect; as to activation: % of control where 0% means no effect); details: HepG2 ARE-bla reporter, beta-lactamase FRET ratio, 16 h; series mostly up to 96 µM
# Procedure, shortened: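 Compounds in DMSO are pinned onto HepG2 ARE-bla cells (2,000/well) that were preincubated 5 h; plates stay 16 h at 37 C, then beta-lactamase activity is detected with LiveBLAzer B/G substrate by fluorescence.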
# [8] = molecular target: Voltage-gated inwardly rectifying potassium channel KCNH2 (Homo sapiens) (UniProt Q12809); test: qHTS Assay for Small Molecule Inhibitors of the Human hERG Channel Activity (AID 588834); details: U2OS BacMam hERG, FluxOR thallium flux fluorescence; series mostly up to 92.2 µM;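 also: lower thallium flux fluorescence means stronger hERG block; nearly all actives have a fitted effect of over 50% in size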; also: potency is read from the fitted curve at half-maximal effect
# Procedure, shortened: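 U2OS cells transduced with hERG via BacMam (MOI ~100), plated 2000/well, loaded with FluxOR thallium dye, compound ~10 min, then stimulation buffer; fluorescence decrease read kinetically; AC50 from Hill fits.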
# [9] = S16 Schwann cell viability assay (CellTiter-Glo assay) (AID 624031); details: S16 rat Schwann cells viability, 24 h; series mostly up to 57.5 µM; also: nearly all actives have a fitted effect of over 70% in size; also: potency is read from the fitted curve at half-maximal effect
# Procedure, shortened: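 This viability control uses native rat S16 Schwann cells grown in DMEM plus 10% FBS. After a 24 h compound treatment at 37 °C, CellTiter-Glo luminescence reports ATP content, scaled against DMSO-treated and cell-free wells.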
# [10] = S16 Schwann cell PMP22 intronic element beta-lactamase assay (AID 624044; calls by dose curve; also: nearly all actives have a fitted effect of over 15% in size; also: potency is read from the fitted curve at half-maximal effect); details: S16 rat Schwann cells, PMP22 element beta-lactamase FRET, 24 h; series mostly up to 38.3 µM
# Procedure, shortened: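 Rat S16 Schwann cells with beta-Lac driven by a PMP22 intronic element, compound-treated 24 h at 37 °C. LiveBLAzer FRET B/G read: 460 nm normalized to potassium clavulanate vs DMSO; 535 nm FRET as viability; concentration-effect curves classified.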
# [11] = S16 Schwann cell PMP22 intronic element firefly luciferase assay (AID 624032); details: S16 rat Schwann cells, PMP22 element FLuc, 24 h; series mostly up to 57.5 µM;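 also: plate controls were DMSO for no effect and PTC124 positive control mean for full effect; nearly all actives have a fitted effect of over 30% in size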
# Procedure, shortened: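 Rat S16 Schwann cells stably carrying a PMP22 intronic element-driven Fluc reporter were seeded overnight, then exposed to compounds for 24 h at 37 °C. Luminescence was normalized to PTC124 (positive control) and DMSO (0% activity).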
# Chain of Thyroid hormone receptor beta (Homo sapiens) (P10828 whole entry, looked up): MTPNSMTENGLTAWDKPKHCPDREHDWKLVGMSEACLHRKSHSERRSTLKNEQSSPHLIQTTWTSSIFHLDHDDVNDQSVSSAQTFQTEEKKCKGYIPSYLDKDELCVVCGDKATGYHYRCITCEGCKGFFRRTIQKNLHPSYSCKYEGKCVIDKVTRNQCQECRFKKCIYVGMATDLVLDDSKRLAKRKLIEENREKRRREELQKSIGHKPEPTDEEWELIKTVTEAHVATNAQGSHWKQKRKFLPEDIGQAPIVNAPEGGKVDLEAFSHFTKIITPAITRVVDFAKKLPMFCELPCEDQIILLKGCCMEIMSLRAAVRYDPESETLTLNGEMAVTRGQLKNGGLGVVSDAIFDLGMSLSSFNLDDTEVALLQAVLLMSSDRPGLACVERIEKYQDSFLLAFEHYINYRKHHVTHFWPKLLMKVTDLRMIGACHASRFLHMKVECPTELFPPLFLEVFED
# Chain of Luciferin 4-monooxygenase (Photinus pyralis) (P08659 whole entry, looked up): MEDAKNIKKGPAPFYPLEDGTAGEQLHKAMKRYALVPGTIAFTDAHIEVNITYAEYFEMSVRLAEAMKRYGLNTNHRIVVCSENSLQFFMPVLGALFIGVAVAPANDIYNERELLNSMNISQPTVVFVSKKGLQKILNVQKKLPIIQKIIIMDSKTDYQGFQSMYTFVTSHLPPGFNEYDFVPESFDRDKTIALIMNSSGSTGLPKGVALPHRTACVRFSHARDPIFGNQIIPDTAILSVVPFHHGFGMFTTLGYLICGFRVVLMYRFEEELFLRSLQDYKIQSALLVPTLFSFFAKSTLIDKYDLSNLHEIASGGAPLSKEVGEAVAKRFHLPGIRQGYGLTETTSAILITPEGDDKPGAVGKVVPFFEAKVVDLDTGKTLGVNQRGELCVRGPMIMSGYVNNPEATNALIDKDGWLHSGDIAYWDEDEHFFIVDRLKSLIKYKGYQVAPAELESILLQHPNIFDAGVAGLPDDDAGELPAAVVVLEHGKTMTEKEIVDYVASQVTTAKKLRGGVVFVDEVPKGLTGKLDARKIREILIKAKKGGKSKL
# Chain of Retinoic acid receptor RXR-alpha (Homo sapiens) (P19793 whole entry, looked up): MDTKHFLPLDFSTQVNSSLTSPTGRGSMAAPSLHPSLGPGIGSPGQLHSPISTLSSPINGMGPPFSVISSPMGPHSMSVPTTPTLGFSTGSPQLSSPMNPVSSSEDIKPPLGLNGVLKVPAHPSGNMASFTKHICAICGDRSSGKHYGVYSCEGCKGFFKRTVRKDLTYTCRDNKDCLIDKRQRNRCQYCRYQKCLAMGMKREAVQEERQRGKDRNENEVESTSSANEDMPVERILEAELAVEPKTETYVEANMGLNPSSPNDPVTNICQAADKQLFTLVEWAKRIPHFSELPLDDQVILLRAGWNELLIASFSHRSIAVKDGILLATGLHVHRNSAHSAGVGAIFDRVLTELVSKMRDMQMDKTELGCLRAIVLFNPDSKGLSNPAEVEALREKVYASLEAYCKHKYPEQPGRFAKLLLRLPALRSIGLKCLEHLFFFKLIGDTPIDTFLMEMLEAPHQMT
# Chain of Voltage-gated inwardly rectifying potassium channel KCNH2 (Homo sapiens) (Q12809 whole entry, looked up): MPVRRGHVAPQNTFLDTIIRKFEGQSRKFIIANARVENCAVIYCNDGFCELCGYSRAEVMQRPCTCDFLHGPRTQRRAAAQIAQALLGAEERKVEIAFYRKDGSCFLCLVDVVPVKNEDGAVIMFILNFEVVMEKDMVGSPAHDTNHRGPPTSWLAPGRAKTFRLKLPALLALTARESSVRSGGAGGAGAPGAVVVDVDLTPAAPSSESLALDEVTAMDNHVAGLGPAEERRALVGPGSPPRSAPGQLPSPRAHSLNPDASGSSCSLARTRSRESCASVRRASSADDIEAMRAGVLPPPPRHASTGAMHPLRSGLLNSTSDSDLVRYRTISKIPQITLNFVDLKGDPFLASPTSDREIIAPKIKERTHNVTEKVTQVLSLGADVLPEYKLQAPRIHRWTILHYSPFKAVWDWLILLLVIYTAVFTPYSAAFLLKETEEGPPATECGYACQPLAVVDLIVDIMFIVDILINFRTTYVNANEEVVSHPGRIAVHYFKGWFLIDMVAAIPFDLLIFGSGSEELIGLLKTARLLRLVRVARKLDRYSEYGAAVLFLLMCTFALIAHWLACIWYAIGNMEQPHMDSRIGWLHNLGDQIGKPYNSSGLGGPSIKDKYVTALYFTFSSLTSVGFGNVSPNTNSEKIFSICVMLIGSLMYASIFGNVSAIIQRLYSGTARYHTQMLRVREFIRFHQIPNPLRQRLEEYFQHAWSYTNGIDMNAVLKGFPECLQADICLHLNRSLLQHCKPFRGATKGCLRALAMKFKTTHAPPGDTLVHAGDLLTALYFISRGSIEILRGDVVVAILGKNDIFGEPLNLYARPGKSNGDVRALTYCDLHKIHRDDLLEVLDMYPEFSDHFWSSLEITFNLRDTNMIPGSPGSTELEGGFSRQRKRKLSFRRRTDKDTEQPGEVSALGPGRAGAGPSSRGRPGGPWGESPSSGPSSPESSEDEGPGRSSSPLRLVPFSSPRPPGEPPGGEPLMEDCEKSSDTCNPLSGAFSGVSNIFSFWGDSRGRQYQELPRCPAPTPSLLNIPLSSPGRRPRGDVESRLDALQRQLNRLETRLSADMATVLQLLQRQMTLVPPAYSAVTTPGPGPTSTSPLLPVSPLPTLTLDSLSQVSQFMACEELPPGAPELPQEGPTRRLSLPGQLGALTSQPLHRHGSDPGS
compound,measurement,setting,value
O=C(c1ccccc1)c1ccccc1,max response,[1],-0.815% and -2.27%
same,max response,[2],29.2% (inactive) and -10.9% (inactive)
same,Potency,[3],inactive
same,activation,[4],-6.89% (inactive) and 0.517% (inactive)
Cc1cc(C(C)(C)C)c(O)c(C(C)(C)C)c1,outcome,[5],inactive
same,activity change % (negative = inhibition),[6],-7.42% (inactive)
same,Potency,[3],inactive
same,Potency,[7],inactive
same,activation,[4],-3.94% (inactive) and -1.07% (inactive)
c1ccc2occc2c1,outcome,[5],inactive
same,max response,[1],-13.5% and -7.35%
same,max response,[2],6.36% (inactive) and -5.03% (inactive)
same,Potency,[8],inactive
same,Potency,[3],inactive
same,activation,[4],-0.261% (inactive) and -6.48% (inactive) and -3.89% (inactive)
CCCCC(CC)COC(=O)c1ccccc1C(=O)O (stereo not drawn),outcome,[5],inactive
same,max response,[1],-0.199% and -12.8%
same,max response,[2],-7.29% (inactive) and -5.81% (inactive)
same,activity change % (negative = inhibition),[6],-5.5% (inactive) and 6.91% (inactive)
same,Potency,[8],inactive
same,activation,[4],-2.67% (inactive) and -0.261% (inactive)
CCCC(=O)c1cc(O)c(O)cc1O,outcome,[5],inactive
same,max response,[1],4.85%
same,max response,[2],15.9% (inactive)
same,activity change % (negative = inhibition),[6],-21% (inactive)
same,Potency,[8],inactive
same,activation,[4],-5.77% (inactive)
Nc1ccc(O)cc1,max response,[1],-3.95%
same,max response,[2],-4.53% (inactive)
same,Potency,[8],inactive
same,Potency,[7],26.6 µM (active)
O=C(Nc1ccc(Cl)cc1)Nc1ccc(Cl)c(Cl)c1,outcome,[5],inactive
CC(NCCC(c1ccccc1)c1ccccc1)c1ccccc1 (stereo not drawn),Potency,[8],2.24 µM (active)
same,Potency,[3],inactive
same,Potency,[9],25.6 µM (active)
same,Potency,[10],inactive
Nc1c2ccccc2nc2ccccc12,Potency,[8],inactive
same,Potency,[3],inactive
same,Potency,[9],inactive
same,Potency,[11],inactive
same,Potency,[10],22.4 µM (active)
same,Potency,[7],10.6 µM (active)
same,Potency,[4],11.2 µM (active)
